We go through 15 sequences from publication PMC8384837, “Expanding the binding specificity for RNA recognition by a PUF domain”.

Holding throughout (test): yeast three-hybrid, YBZ-1, SC-Leu-His + 0.5 mM 3-AT, 4 days
What all share (conditions): tags: N-Gal4 AD-HA kept; label: inside an RPR1-promoter hybrid RNA with tandem MS2 sites; ssRNA

In one assay the target is T1, PUM1 PUF domain R6-TFD (Homo sapiens, UniProt Q14671 828-1176, N1043T;Y1044F;Q1047D).
T1 sequence: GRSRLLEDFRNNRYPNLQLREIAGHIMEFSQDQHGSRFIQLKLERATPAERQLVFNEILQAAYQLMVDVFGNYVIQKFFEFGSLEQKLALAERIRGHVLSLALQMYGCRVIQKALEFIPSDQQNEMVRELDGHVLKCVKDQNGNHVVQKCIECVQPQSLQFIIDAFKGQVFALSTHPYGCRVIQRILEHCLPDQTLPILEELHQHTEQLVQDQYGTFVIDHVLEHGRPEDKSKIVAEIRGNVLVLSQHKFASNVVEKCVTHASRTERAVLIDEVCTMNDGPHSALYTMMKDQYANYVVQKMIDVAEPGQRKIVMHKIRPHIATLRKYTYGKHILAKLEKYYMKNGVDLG
Put shortly:
(§1)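 Repeat regions from input (SC-Leu) and selection (SC-Leu-His + 0.5 mM 3-AT) plates were PCR-amplified and Illumina-sequenced after four days of growth. The cells were strain YBZ-1 with a LexA–MS2 coat fusion and a HIS3 reporter, co-expressing Pumilio-1 PUF domain libraries and matching RNA elements from a centromeric plasmid. The interaction score is the log change in variant frequency from input to selection, taken in log2 with a pseudocount of 1 for absent variants.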

In a further assay the target is PUM1 PUF domain R5-FRV (Homo sapiens, UniProt Q14671 828-1176, C1007F;Q1011V). Put shortly:
as §1

In a further assay the target is PUM1 PUF domain R5-RNS (Homo sapiens, UniProt Q14671 828-1176, C1007R;R1008N;Q1011S). The gist of the method: as §1
A further assay deals with PUM1 PUF domain R8-PFQ (Homo sapiens, UniProt Q14671 828-1176, N1122P;Y1123F). Put shortly:
as §1

The target in another assay is T2, PUM1 PUF domain R6-CWG (Homo sapiens, UniProt Q14671 828-1176, N1043C;Y1044W;Q1047G).
T2 sequence: T1 sequence with T216C, F217W, D220G
Put shortly: as §1

The next assay deals with PUM1 PUF domain R4-WAR (Homo sapiens, UniProt Q14671 828-1176, N971W;H972A;Q975R). The gist of the method:
as §1

The target of another assay is PUM1 PUF domain R8-RRP (Homo sapiens, UniProt Q14671 828-1176, N1122R;Y1123R;Q1126P). Put shortly: as §1
The next assay addresses PUM1 PUF domain R5-NGC (Homo sapiens, UniProt Q14671 828-1176, C1007N;R1008G;Q1011C). The gist of the method:
as §1

A further assay concerns the target PUM1 PUF domain R5-CAR (Homo sapiens, UniProt Q14671 828-1176, R1008A;Q1011R). Put shortly: as §1
Another assay concerns the target PUM1 PUF domain R5-RKQ (Homo sapiens, UniProt Q14671 828-1176, C1007R;R1008K). Put shortly:
as §1

A further assay deals with PUM1 PUF domain R3-WCM (Homo sapiens, UniProt Q14671 828-1176, C935W;R936C;Q939M). Put shortly:
as §1

The target in another assay is PUM1 PUF domain R3-GYD (Homo sapiens, UniProt Q14671 828-1176, C935G;R936Y;Q939D). Put shortly: as §1
A further assay has as its target PUM1 PUF domain R3-RRM (Homo sapiens, UniProt Q14671 828-1176, C935R;Q939M). The gist of the method: as §1
For a further assay, the target named is PUM1 PUF domain R1-KMC (Homo sapiens, UniProt Q14671 828-1176, S863K;R864M;Q867C). The gist of the method: as §1
A further assay concerns the target PUM1 PUF domain R1-GRN (Homo sapiens, UniProt Q14671 828-1176, S863G;Q867N). The gist of the method: as §1
The next assay deals with PUM1 PUF domain R1-HGR (Homo sapiens, UniProt Q14671 828-1176, S863H;R864G;Q867R). Put shortly: as §1
A further assay deals with PUM1 PUF domain R1-KDL (Homo sapiens, UniProt Q14671 828-1176, S863K;R864D;Q867L). The gist of the method: as §1
The target in a further assay is PUM1 PUF domain R1-QGR (Homo sapiens, UniProt Q14671 828-1176, S863Q;R864G;Q867R). Put shortly:
as §1

For the next assay, the target named is PUM1 PUF domain R2-LWR (Homo sapiens, UniProt Q14671 828-1176, N899L;Y900W;Q903R). The gist of the method:
as §1

For the next assay, the target named is PUM1 PUF domain R2-KIG (Homo sapiens, UniProt Q14671 828-1176, N899K;Y900I;Q903G). Put shortly: as §1

Substitutions are numbered along the chain they refer to.

Regarding “GGCUAGAACUAGUGGAUCCCCCGGCGCCCGGCGGCUCGAGCCCGGGUAAGUGGAAAUAGUCUGCAUGCCGCCGGGCGCCAUGCCUGCAGGUCGACUCUAGAAAACAUG”, the binding signal in the assay with PUM1 PUF domain R6-TFD was 4.99 log2 enrichment (interaction score).
Regarding “GGCUAGAACUAGUGGAUCCCCCGGCGCCCGGCGGCUCGAGCCCGGGUAAGUGUUAAUAGUCUGCAUGCCGCCGGGCGCCAUGCCUGCAGGUCGACUCUAGAAAACAUG”, the figures for the binding signal with PUM1 PUF domain R5-FRV and in the assay with PUM1 PUF domain R5-RNS were 2.68 log2 enrichment (interaction score) and 4.14 log2 enrichment (interaction score), respectively.
Consider “GGCUAGAACUAGUGGAUCCCCCGGCGCCCGGCGGCUCGAGCCCGGGUAAGUGUAAAUAGUCUGCAUGCCGCCGGGCGCCAUGCCUGCAGGUCGACUCUAGAAAACAUG”, for which the binding signal with PUM1 PUF domain R8-PFQ is 2.66 log2 enrichment (interaction score); in the assay with PUM1 PUF domain R6-CWG, 3.03 log2 enrichment (interaction score); in the assay with PUM1 PUF domain R4-WAR, 1.01 log2 enrichment (interaction score); with PUM1 PUF domain R8-RRP, 2.63 log2 enrichment (interaction score).
For “GGCUAGAACUAGUGGAUCCCCCGGCGCCCGGCGGCUCGAGCCCGGGUAAGUGUGAAUAGUCUGCAUGCCGCCGGGCGCCAUGCCUGCAGGUCGACUCUAGAAAACAUG”, the binding signal in the assay with PUM1 PUF domain R5-NGC is 3.12 log2 enrichment (interaction score).
With “GGCUAGAACUAGUGGAUCCCCCGGCGCCCGGCGGCUCGAGCCCGGGUAAGUGUCAAUAGUCUGCAUGCCGCCGGGCGCCAUGCCUGCAGGUCGACUCUAGAAAACAUG”, the binding signal in the assay with PUM1 PUF domain R5-CAR is 4.28 log2 enrichment (interaction score); with PUM1 PUF domain R5-RKQ, 3.43 log2 enrichment (interaction score); with PUM1 PUF domain R5-FRV it was 1.98 log2 enrichment (interaction score); in the assay with PUM1 PUF domain R5-RNS, 3.43 log2 enrichment (interaction score).
Turning to “GGCUAGAACUAGUGGAUCCCCCGGCGCCCGGCGGCUCGAGCCCGGGUAAGUGUAAGUAGUCUGCAUGCCGCCGGGCGCCAUGCCUGCAGGUCGACUCUAGAAAACAUG”, the binding signal is 4.19 log2 enrichment (interaction score) with PUM1 PUF domain R3-WCM and 5.08 log2 enrichment (interaction score) in the assay with PUM1 PUF domain R3-GYD.
In the case of “GGCUAGAACUAGUGGAUCCCCCGGCGCCCGGCGGCUCGAGCCCGGGUAAGUGUAAUUAGUCUGCAUGCCGCCGGGCGCCAUGCCUGCAGGUCGACUCUAGAAAACAUG”, in the assay with PUM1 PUF domain R3-RRM, the binding signal was 3.06 log2 enrichment (interaction score).
Turning to “GGCUAGAACUAGUGGAUCCCCCGGCGCCCGGCGGCUCGAGCCCGGGUAAGUGUAAAUGGUCUGCAUGCCGCCGGGCGCCAUGCCUGCAGGUCGACUCUAGAAAACAUG”, the binding signal is 3.4 log2 enrichment (interaction score) with PUM1 PUF domain R1-KMC and 1.19 log2 enrichment (interaction score) with PUM1 PUF domain R1-GRN.
In the case of “GGCUAGAACUAGUGGAUCCCCCGGCGCCCGGCGGCUCGAGCCCGGGUAAGCGUAAAUAGUCUGCAUGCCGCCGGGCGCCAUGCCUGCAGGUCGACUCUAGAAAACAUG”, the binding signal in the assay with PUM1 PUF domain R8-PFQ was 3.59 log2 enrichment (interaction score); with PUM1 PUF domain R8-RRP, 4.45 log2 enrichment (interaction score).
For the sequence “GGCUAGAACUAGUGGAUCCCCCGGCGCCCGGCGGCUCGAGCCCGGGUAAGUGUAAAUUGUCUGCAUGCCGCCGGGCGCCAUGCCUGCAGGUCGACUCUAGAAAACAUG”, the binding signal with PUM1 PUF domain R1-HGR is 2.93 log2 enrichment (interaction score); in the assay with PUM1 PUF domain R1-KDL, 3.53 log2 enrichment (interaction score).
Consider “GGCUAGAACUAGUGGAUCCCCCGGCGCCCGGCGGCUCGAGCCCGGGUAAGUGUAAAUCGUCUGCAUGCCGCCGGGCGCCAUGCCUGCAGGUCGACUCUAGAAAACAUG”, for which the binding signal with PUM1 PUF domain R1-KDL was 0.72 log2 enrichment (interaction score); with PUM1 PUF domain R1-QGR, 2.69 log2 enrichment (interaction score); with PUM1 PUF domain R1-GRN, 3.33 log2 enrichment (interaction score).
In the case of “GGCUAGAACUAGUGGAUCCCCCGGCGCCCGGCGGCUCGAGCCCGGGUAAGUGUAAAAAGUCUGCAUGCCGCCGGGCGCCAUGCCUGCAGGUCGACUCUAGAAAACAUG”, in the assay with PUM1 PUF domain R2-LWR, the binding signal was 3.68 log2 enrichment (interaction score).
For the sequence “GGCUAGAACUAGUGGAUCCCCCGGCGCCCGGCGGCUCGAGCCCGGGUAAGUGUACAUAGUCUGCAUGCCGCCGGGCGCCAUGCCUGCAGGUCGACUCUAGAAAACAUG”, in the assay with PUM1 PUF domain R4-WAR, the binding signal is 3.19 log2 enrichment (interaction score).
With “GGCUAGAACUAGUGGAUCCCCCGGCGCCCGGCGGCUCGAGCCCGGGUAAGUGUAAAGAGUCUGCAUGCCGCCGGGCGCCAUGCCUGCAGGUCGACUCUAGAAAACAUG”, the binding signal in the assay with PUM1 PUF domain R2-KIG was 3.17 log2 enrichment (interaction score); with PUM1 PUF domain R2-LWR, 1.92 log2 enrichment (interaction score).
“GGCUAGAACUAGUGGAUCCCCCGGCGCCCGGCGGCUCGAGCCCGGGUAAGUGAAAAUAGUCUGCAUGCCGCCGGGCGCCAUGCCUGCAGGUCGACUCUAGAAAACAUG”: the binding signal with PUM1 PUF domain R6-CWG is 4.54 log2 enrichment (interaction score).
